# PubChem BioAssay (Tox21)
# Values without a mark were called inactive. Results filed as inconclusive are left out. Where a call stands in place of a potency, no number is given. Activity calls are given as the source filed them. Unless noted, the call rests on the fitted dose curve; in most records, active means well fitted curve in the direction sought with a large enough effect in the repeat runs; inconclusive means weak or mixed curves; inactive means no such curve, though single readings can be large; an effect the other way counts as inactive or inconclusive.
# Key:
# [1] = qHTS RealTime-Glo MT Cell Viability Assay in HEK293 cells - 8 hour (AID 1224887); further: top concentration of the series differs between compounds; nearly all actives have a fitted effect of over 50% in size
# Outline: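 Luminescence readout at each listed time point; HEK293, 600 cells/well, RealTime-Glo MT reagent added with cells; compounds pinned (23 nL in DMSO) after 5 h at 37 C; continuous culture at 37 C.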
# [2] = A CellTox Green Cytotoxicity Assay to monitor cytotoxicity in HEK293 cells - 16 hour (AID 1224888); further: nearly all actives have a fitted effect of over 35% in size
# Outline: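 Read-out: fluorescence of a cell-impermeant cyanine dye staining DNA of dead cells, proportional to cytotoxicity. HEK293, 600 cells/well with reagent, compound (23 nL DMSO) added after 5 h; reads at 0, 8, 16, 24, 32, 40 h.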
# [3] = qHTS RealTime-Glo MT Cell Viability Assay in HepG2 cells - 0 hour (AID 1224889); further: nearly all actives have a fitted effect of over 50% in size
# Outline: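 Cells + NanoLuc/prosubstrate dispensed (600 cells/well) → 5 h at 37 C/5% CO2 → compounds in DMSO transferred → 40 h incubation at 37 C, luminescence read at 0, 8, 16, 24, 32, 40 h.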
# [4] = A CellTox Green Cytotoxicity Assay to monitor cytotoxicity in HepG2 cells - 8 hour (AID 1224890); further: nearly all actives have a fitted effect of over 45% in size; further: potency means the concentration at half of the fitted maximal effect
# Outline: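 HepG2, 600 cells/well premixed w/ CellTox Green; 5 h settle, 37 C/5% CO2; pintool cpd add (DMSO); 37 C, 40 h; fluorescence read at 0, 8, 16, 24, 32, 40 h.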
# [5] = qHTS assay to identify small molecule antagonists of the estrogen receptor alpha (ER-alpha) signaling pathway using the BG1 cell line in the presence of 0.1 nM 17-beta-estradiol - cell viability counter screen (AID 1259241); further: nearly all actives have a fitted effect of over 40% in size
# Outline: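 Cells were plated and left 24 hr, compounds in DMSO were pinned in, 17beta-estradiol was added to 0.1 nM final, and after 22 hr CellTiter-Fluor reagent was added for 30 min before fluorescence was read.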
# [6] = qHTS assay to identify small molecule antagonists of the androgen receptor (AR) signaling pathway using the MDA cell line in the presence of 0.5 nM R1881 - cell viability counter screen (AID 1259242); further: nearly all actives have a fitted effect of over 45% in size
# Outline: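 Live-cell protease fluorescence, CellTiter-Fluor, 30 min at 37C. Cells: MDA-kb2, 3,000/well, preincubated 5 hr. Compounds plus 0.5 nM R1881 final, 16 hr, 37C, 0% CO2.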
# [7] = target: Estrogen receptor (Homo sapiens) (UniProt P03372); experiment: qHTS assay to identify small molecule antagonists of the estrogen receptor alpha (ER-alpha) signaling pathway using the BG1 cell line in the presence of 0.1 nM 17-beta-estradiol (AID 1259244); further: nearly all actives have a fitted effect of over 50% in size
# Estrogen receptor (Homo sapiens), sequence (P03372 whole entry, looked up): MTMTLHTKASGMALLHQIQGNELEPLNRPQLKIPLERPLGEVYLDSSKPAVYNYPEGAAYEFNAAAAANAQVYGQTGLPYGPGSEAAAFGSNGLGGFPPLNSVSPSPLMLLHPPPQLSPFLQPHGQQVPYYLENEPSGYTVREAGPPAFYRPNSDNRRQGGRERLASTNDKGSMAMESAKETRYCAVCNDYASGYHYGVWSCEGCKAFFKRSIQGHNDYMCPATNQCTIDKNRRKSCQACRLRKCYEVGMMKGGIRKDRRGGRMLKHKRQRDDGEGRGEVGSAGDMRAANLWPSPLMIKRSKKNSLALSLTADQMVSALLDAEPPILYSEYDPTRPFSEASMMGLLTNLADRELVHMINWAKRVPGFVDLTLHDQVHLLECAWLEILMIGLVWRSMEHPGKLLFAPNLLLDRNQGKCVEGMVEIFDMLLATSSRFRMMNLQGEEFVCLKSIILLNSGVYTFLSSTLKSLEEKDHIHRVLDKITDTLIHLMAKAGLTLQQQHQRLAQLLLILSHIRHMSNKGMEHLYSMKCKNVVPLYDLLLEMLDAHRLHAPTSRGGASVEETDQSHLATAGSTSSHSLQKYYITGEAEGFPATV
# Outline: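 Luminescence after ONE-Glo (30 min, room temperature) measured ERE-luciferase activity in VM7Luc4E2 cells treated 22 h with compound and 0.1 nM final 17beta-estradiol as stimulator.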
# [8] = qHTS assay to identify small molecule HDAC inhibitors (AID 1259364);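 further: wild-type HCT-116 cells with endogenous class I/II HDAC activity; top concentration of the series differs between compounds; nearly all actives have a fitted effect of over 45% in size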
# Outline: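 HCT-116 (wild type), 1,500 cells/well, overnight; compound 2 hr 37C 5% CO2; HDAC-Glo I/II reagent 30 min RT; luminescence readout.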
# [9] = qHTS assay to identify small molecule agonists of the sonic hedgehog signaling (Shh) pathway - cell viability counter screen (AID 1259366); further: nearly all actives have a fitted effect of over 50% in size
# Outline: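 Cells are plated at 2,000 per well and left 4hr at 37C, 5% CO2 before compound addition. After 23hr of treatment, CellTiter-Fluor reagent is added for 1hr at 37C and fluorescence is measured.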
# [10] = qHTS assay to identify small molecule antagonists of the sonic hedgehog signaling (Shh) pathway (AID 1259369; calls by dose curve; further: nearly all actives have a fitted effect of over 45% in size)
# Outline: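 Luminescence readout: firefly Luc under Gli1 response element in 3T3Gli1-Luc cells (NIH/3T3 clone). Antagonist mode, stimulation by conditioned medium; compound exposure 24hr at 37 C, 5% CO2.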
# [11] = qHTS assay to identify small molecule agonists of the androgen receptor (AR) signaling pathway in the presence of an antagonist - cell viability counter screen (AID 1259379);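 further: MDA-kb2 human breast cancer cells carrying an MMTV luciferase reporter; series mostly up to about 92 µM; nearly all actives have a fitted effect of over 25% in size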
# Outline: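 Viability counter screen: CellTiter-Fluor fluorescence, measured in the same wells as the luciferase read-out. MDA-kb2 cells, 3,000/well, with nilutamide at 3.0uM final and compounds at 15 concentrations, 16 hr at 37C, 0% CO2.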
# [12] = qHTS assay to identify small molecule agonists of the estrogen receptor beta (ER-beta) signaling pathway - cell viability counter screen (AID 1259380); further: nearly all actives have a fitted effect of over 30% in size
# Outline: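 Luminescence read-out (CellTiter-Glo, 30 min, room temp) taken in the same wells as the beta-lactamase reporter assay; ER-beta-UAS-bla HEK293T cells exposed to DMSO-dissolved compounds for 16 hr at 37C in 2% charcoal-stripped FBS medium.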
# [13] = qHTS RealTime-Glo MT Cell Viability Assay in HEK293 cells - 24 hour (AID 1224886)
# Outline: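 Tox21 10K qHTS, HEK293, 600 cells/well, RealTime-Glo reagent co-dispensed with cells; 5 h preincubation, compound by pintool, 37 C, luminescence at 0–40 h.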
# [14] = target: Androgen receptor (Homo sapiens) (UniProt P10275); experiment: qHTS assay to identify small molecule antagonists of the androgen receptor (AR) signaling pathway using the MDA cell line in the presence of 0.5 nM R1881 (AID 1259243); further: nearly all actives have a fitted effect of over 50% in size
# Androgen receptor (Homo sapiens), sequence (P10275 whole entry, looked up): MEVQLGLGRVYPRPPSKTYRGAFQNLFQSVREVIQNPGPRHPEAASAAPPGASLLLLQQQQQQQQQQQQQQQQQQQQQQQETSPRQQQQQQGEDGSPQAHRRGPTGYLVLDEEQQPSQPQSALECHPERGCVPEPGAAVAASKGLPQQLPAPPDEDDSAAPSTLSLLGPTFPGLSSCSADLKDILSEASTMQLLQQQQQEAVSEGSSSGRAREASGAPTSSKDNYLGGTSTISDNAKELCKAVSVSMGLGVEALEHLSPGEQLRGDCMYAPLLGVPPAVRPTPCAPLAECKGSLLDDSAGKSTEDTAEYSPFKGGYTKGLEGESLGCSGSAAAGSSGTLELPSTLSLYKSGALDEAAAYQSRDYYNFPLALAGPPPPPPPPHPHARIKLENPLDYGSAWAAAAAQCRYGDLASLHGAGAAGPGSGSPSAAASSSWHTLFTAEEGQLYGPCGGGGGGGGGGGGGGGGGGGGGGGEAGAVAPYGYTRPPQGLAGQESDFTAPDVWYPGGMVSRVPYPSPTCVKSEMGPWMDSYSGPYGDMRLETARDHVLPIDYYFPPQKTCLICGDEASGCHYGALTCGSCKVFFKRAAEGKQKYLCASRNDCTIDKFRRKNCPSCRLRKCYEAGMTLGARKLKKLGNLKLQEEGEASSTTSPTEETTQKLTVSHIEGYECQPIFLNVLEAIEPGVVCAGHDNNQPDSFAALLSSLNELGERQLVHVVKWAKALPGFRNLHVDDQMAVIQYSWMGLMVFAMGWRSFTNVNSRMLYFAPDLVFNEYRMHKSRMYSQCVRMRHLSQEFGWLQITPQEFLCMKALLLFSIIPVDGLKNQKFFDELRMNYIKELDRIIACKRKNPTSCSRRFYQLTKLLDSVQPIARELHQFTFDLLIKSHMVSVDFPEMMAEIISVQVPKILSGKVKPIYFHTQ
# Outline: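 MDA-kb2, MMTV-luc (AR/GR elements); 3,000 cells/well; cpd + 0.5 nM R1881 final; 16 hr 37C, 0% CO2; ONE-Glo 30 min RT; luminescence.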
# [15] = qHTS assay to identify small molecule HDAC inhibitors - cell viability counter screen (AID 1259365)
# Outline: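 Counter screen in wild-type HCT-116 cells: compounds dissolved in DMSO are pin-transferred onto overnight-plated cells and left 2hr at 37C. ATP-based CellTiter-Glo luminescence then measures viable cells.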
# [16] = qHTS assay to identify small molecule antagonists of the sonic hedgehog signaling (Shh) pathway - cell viability counter screen (AID 1259367); further: nearly all actives have a fitted effect of over 55% in size
# Outline: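 CellTiter-Fluor signal in conditioned medium-stimulated 3T3 Gli1-Luc cells, 23 hr compound exposure, 37C.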
# [17] = qHTS assay to identify small molecule agonists of the sonic hedgehog signaling (Shh) pathway (AID 1259368; calls by dose curve;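 further: NIH/3T3-derived 3T3Gli1-Luc cells carrying a stable Gli1-driven firefly luciferase reporter; series mostly up to about 92 µM; nearly all actives have a fitted effect of over 15% in size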)
# Outline: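 Read-out: firefly luciferase luminescence from a Gli1 response element reporter stably integrated in NIH/3T3-derived 3T3Gli1-Luc cells, measured 30 min at room temperature after reagent addition. Compound exposure lasted 24 hr at 37 C, 5% CO2.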
# [18] = target: Estrogen receptor beta (Homo sapiens) (UniProt Q92731); experiment: qHTS assay to identify small molecule agonists of the estrogen receptor beta (ER-beta) signaling pathway (AID 1259377; active means well fitted activation curve with a large enough effect in the signal ratio in the repeat runs, not every such curve was filed as active; the % refers to the signal ratio)
# Estrogen receptor beta (Homo sapiens), sequence (Q92731 whole entry, looked up, the tested form may be a part): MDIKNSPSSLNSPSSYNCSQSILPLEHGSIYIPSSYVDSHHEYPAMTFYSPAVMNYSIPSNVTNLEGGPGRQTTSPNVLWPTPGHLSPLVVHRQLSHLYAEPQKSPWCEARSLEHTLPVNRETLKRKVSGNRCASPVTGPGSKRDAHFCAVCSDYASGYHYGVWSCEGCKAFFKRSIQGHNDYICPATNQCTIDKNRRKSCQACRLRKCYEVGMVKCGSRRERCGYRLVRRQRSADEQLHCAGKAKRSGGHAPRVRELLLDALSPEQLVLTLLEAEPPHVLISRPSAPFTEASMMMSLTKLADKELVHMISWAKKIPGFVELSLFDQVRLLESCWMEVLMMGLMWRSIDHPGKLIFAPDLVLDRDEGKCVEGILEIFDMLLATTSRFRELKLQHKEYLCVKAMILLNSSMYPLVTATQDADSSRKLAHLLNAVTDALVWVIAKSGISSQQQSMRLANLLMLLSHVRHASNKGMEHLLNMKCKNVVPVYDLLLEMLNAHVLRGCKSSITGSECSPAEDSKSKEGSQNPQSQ
# Outline: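 Agonist mode cell assay in GripTite HEK293T cells expressing an ER-beta fusion that drives beta-lactamase from an Upstream Activator Sequence; 16 hr compound exposure at 37C, then 2 h LiveBLAzer B/G FRET substrate at room temperature, fluorescence read-out.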
# [19] = target: Estrogen receptor beta (Homo sapiens) (UniProt Q92731); experiment: qHTS assay to identify small molecule antagonists of the estrogen receptor beta (ER-beta) signaling pathway (AID 1259378; active means well fitted inhibition curve with a large enough effect in the signal ratio in the repeat runs, not every such curve was filed as active; the % refers to the signal ratio)
# Outline: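 Antagonist mode: compounds added to beta-lactamase reporter HEK293T ER-beta-UAS cells stimulated with E2 (1nM final), 16 hr at 37C. LiveBLAzer B/G FRET substrate, 2 hours room temperature, fluorescence read-out.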
# [20] = qHTS assay to identify small molecule phospholipidosis (PLD) inducers (AID 1259344; active means well fitted curve in the direction sought with a large enough effect; an effect the other way counts as inactive or inconclusive)
# Outline: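 Accumulated phospholipid, stained red by LipidTOX during 24 h compound treatment of HepG2 cells at 37 C, is quantified from images as pit number and intensity, normalised per cell using Hoechst-stained nuclei.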
SMILES,Potency [1],Potency [2],Potency [3],Potency [4],Potency [5],Potency [6],Potency [7],Potency [8],Potency [9],Potency [10],Potency [11],outcome [12],Potency [13],outcome [14],outcome [15],Potency [16],outcome [17],Potency [18],outcome [19],outcome [20]
Cc1ccc(C(=O)C(=O)O)cc1C,inactive,inactive,inactive,inactive,inactive,inactive,inactive,inactive,inactive,inactive,inactive,inactive,–,–,–,–,–,–,–,–
COC(OC)C(C)c1ccccc1 (stereo not given),inactive,–,inactive,inactive,inactive,–,inactive,inactive,–,inactive,inactive,inactive,inactive,inactive,inactive,inactive,inactive,inactive,inactive,–
N#CCCOCCOCCC#N,inactive,–,inactive,–,inactive,inactive,inactive,inactive,inactive,inactive,inactive,inactive,inactive,–,inactive,inactive,inactive,inactive,inactive,–
Cc1cc(C)cc([N+](=O)[O-])c1,inactive,–,–,–,inactive,–,–,inactive,inactive,inactive,–,inactive,inactive,–,inactive,inactive,–,–,–,–
FC(F)(F)c1ccc(Cl)cc1Cl,inactive,–,inactive,inactive,inactive,–,–,–,inactive,inactive,inactive,inactive,inactive,–,inactive,inactive,inactive,–,–,–
Cc1cccc(Nc2ccncc2S(=O)(=O)NC(=O)NC(C)C)c1,inactive,–,inactive,inactive,inactive,inactive,–,–,–,inactive,inactive,inactive,inactive,–,inactive,inactive,–,inactive,inactive,–
CC(C)CCCC(C)CC=O (stereo not given),inactive,–,inactive,21.9 µM (active),inactive,inactive,–,inactive,inactive,inactive,inactive,inactive,inactive,–,inactive,inactive,inactive,inactive,inactive,–
CO/N=C(/C(=O)N[C@@H]1C(=O)N2C(C(=O)O)=C(Cn3nnc(C)n3)CS[C@H]12)c1csc(N)n1,inactive,inactive,inactive,inactive,inactive,inactive,–,–,–,inactive,inactive,inactive,–,–,inactive,inactive,inactive,inactive,inactive,inactive
C=CCOC(=O)c1ccc(C(=O)OCC=C)c(C(=O)OCC=C)c1,inactive,–,inactive,inactive,inactive,inactive,inactive,inactive,–,inactive,inactive,inactive,inactive,–,inactive,inactive,inactive,inactive,inactive,–
